Assay [1] is described as follows: NCI Yeast Anticancer Drug Screen. Data for the rad50 strain (AID 155).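 Also: 0% = growth of vehicle-only cultures of the same strain.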 The following applies: S. cerevisiae rad50 strain growth inhibition; at 50.0 µM; hits give high values. In short, it runs like this: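 DNA repair mutant yeast, compound exposure, growth read-out; inhibition is taken relative to vehicle.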
Assay [2] in a line: NCI Yeast Anticancer Drug Screen. Data for the mec2-1 strain (AID 157). Particulars: S. cerevisiae mec2-1 strain, at 50.0 µM, hits give high values. In outline: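 Cells of the genetically defined mec2-1 yeast strain are incubated with test compound. Inhibition of growth is calculated against vehicle-treated controls.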
The nature of assay [3]: NCI Yeast Anticancer Drug Screen. Data for the sgs1 mgt1 strain (AID 161).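 Also: 0% = growth of cultures given vehicle only.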 Particulars: S. cerevisiae sgs1 mgt1 strain, at 50.0 µM, hits give high values. In outline:
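Test agents were incubated with a DNA-repair-mutant yeast strain. Growth was then read and compared against vehicle-treated controls.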

A short description of assay [4]: NCI Yeast Anticancer Drug Screen. Data for the cln2 rad14 strain (AID 165).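 Also: 0% = growth equal to vehicle treated cultures.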 Particulars: S. cerevisiae cln2 rad14 strain, at 50.0 µM, hits give high values. In short, it runs like this: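 The screen exposed genetically defined yeast (cln2 rad14) to test compounds and scored growth inhibition relative to vehicle-treated controls.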
A short description of assay [5]: NCI Yeast Anticancer Drug Screen. Data for the bub3 strain (AID 167). The following applies: S. cerevisiae bub3 mutant strain, at 50.0 µM, hits give high values. In outline: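 In this screen, a yeast mutant lacking normal mitotic checkpoint function is challenged with compound. Relative growth versus vehicle gives the inhibition value.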
Assay [6] in a line: NCI Yeast Anticancer Drug Screen. Data for the mlh1 rad18 strain (AID 175). The following applies: S. cerevisiae mlh1 rad18 strain growth inhibition; at 50.0 µM; hits give high values. In short, it runs like this:
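Compound-treated yeast growth, normalised to vehicle controls. Strain bears defined DNA repair mutations.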

The panel holds about 79,000 compounds, 15% with a hit somewhere; the sample as a whole holds those more often. Unmarked numbers belong to inactive results. Activity calls are given as the source filed them. Rule as the data show it: active = growth inhibition above about 70%; inactive = the rest.

As for `CCN1CCNC(=O)C1c1ccccc1` (stereo unspecified), the growth inhibition in assay [1] is -9.3%; in assay [2], 16.1%; in assay [3] it was -17.2%; in assay [4], 1.35%; in assay [5], -1.1%; in assay [6], 1.05%.
For `CC(=O)O[C@H]1CC[C@]2(C)C3CC[C@]4(C)C([C@H](C)CCCC(C)C)CCC4[C@]3(/C=N/O)n3c(=O)n(-c4ccccc4)c(=O)n3[C@]2(/C=N\O)C1` (stereo partly specified), the growth inhibition was 28% in assay [1]; 35.2% in assay [2]; 28.8% in assay [3]; 9.7% in assay [4]; 38.9% in assay [5]; 45.4% in assay [6].
Regarding `C1=CC([P+](Cc2ccccc2)(c2ccccc2)c2ccccc2)CC1` (stereo unspecified), the growth inhibition in assay [1] is 81.8% (active); in assay [2] it was 65.5%; in assay [3], 55.9%; in assay [4] it was -1.55%; in assay [5] it was 52.6%; in assay [6], 52.9%.
As to `CC(=O)Nc1cc(F)c(N)c(F)c1`, the growth inhibition in assay [1] is -10.9%; in assay [2] it was -4.3%; in assay [3], -13.3%; in assay [4], -5.25%; in assay [5], 0.05%; in assay [6], -3.8%.
Regarding `CCOCC(C)(CO)CC(C)CO` (stereo unspecified), the growth inhibition was -10.2% in assay [1]; 1.35% in assay [2]; -5.6% in assay [3]; -6.6% in assay [4]; -4.55% in assay [5]; 4% in assay [6].
Turning to `CCOC(=O)C(=O)C(=O)NN(C)C1=NCCN1`, the growth inhibition in assay [1] is -11.4%; in assay [2] it was -2.05%; in assay [3], 7.45%; in assay [4], -13.6%; in assay [5], 6.55%; in assay [6], 2%.
On to `COc1ccc2nc(-c3ccccc3)c(=O)[nH]c2c1`, for which the growth inhibition in assay [1] was 4.1%; in assay [2], 13.8%; in assay [3], 24.7%; in assay [4], 12.6%; in assay [5], 25.1%; in assay [6], 10.5%.
For `Cc1ccc(Cl)cc1NC(=O)C(C)Oc1ccccc1` (stereo unspecified), the growth inhibition was 4.45% in assay [1]; -1.85% in assay [2]; -2% in assay [3]; -4.75% in assay [4]; 30.1% in assay [5]; 13.9% in assay [6].
As for `COC(=O)C(NC(=O)c1ccccc1)C(c1c(O)cc(O)cc1O)P(=O)(OC)OC` (stereo unspecified), the growth inhibition in assay [1] is -4.75%; in assay [2], 10.3%; in assay [3] it was 12.4%; in assay [4] it was 3.35%; in assay [5], 1%; in assay [6], 18%.
Regarding `N=[N+]=CC(=O)OCC(N)C(=O)O` (stereo unspecified), the growth inhibition was 78.7% (active) in assay [1]; 82.2% (active) in assay [2]; 80.2% (active) in assay [3]; 54.6% in assay [4]; 13.2% in assay [5]; 73.9% (active) in assay [6].
With `O=C(/C(=C(/[O-])C(F)(F)F)[n+]1cccc2ccccc21)C(F)(F)F`, the growth inhibition was -8.6% in assay [1]; -4.65% in assay [2]; -11.2% in assay [3]; -10.4% in assay [4]; -1.4% in assay [5]; 5.2% in assay [6].
On to `CCN(CC)CC(O)CN1CCCc2ccccc21` (stereo unspecified), for which the growth inhibition in assay [1] was -9.4%; in assay [2] it was 1.5%; in assay [3], 0.6%; in assay [4], -5.4%; in assay [5], 7.85%; in assay [6], -13.4%.
With `Cn1ncc2c(NN)nc(Cl)nc21`, the growth inhibition is 8.6% in assay [1]; -18.7% in assay [2]; -4.55% in assay [3]; -18.4% in assay [4]; -14.8% in assay [5]; 7% in assay [6].
For `CN1C(=O)CC(c2ccc(Cl)cc2)C1=O` (stereo unspecified), the growth inhibition was 21.4% in assay [1]; 21.4% in assay [2]; -0.65% in assay [3]; 2.5% in assay [4]; -3.75% in assay [5]; 2.65% in assay [6].
In the case of `CC(C)(C)OC(=O)c1cccc(Br)c1`, the growth inhibition in assay [1] was -8.1%; in assay [2] it was -12.8%; in assay [3], -4.55%; in assay [4], 15.2%; in assay [5], 12.8%; in assay [6] it was 11.1%.
Take `COc1ccc(C(C)c2cc3c(cc2OC)OCO3)cc1` (stereo unspecified): the growth inhibition in assay [1] was 9.25%; in assay [2], -32.6%; in assay [3], 15.2%; in assay [4] it was 3.35%; in assay [5], 3%; in assay [6] it was 10.9%.
In the case of `Clc1ccc(Nc2nc3ccccc3nc2-c2cccs2)cc1Cl`, the growth inhibition in assay [1] was -13.4%; in assay [2] it was 4.55%; in assay [3], 1.2%; in assay [4], -7.5%; in assay [5] it was -3.05%; in assay [6] it was -2.1%.
Take `CCOC(=O)C(=N\Nc1ccccc1)/C(C)=N\NC(N)=S`: the growth inhibition in assay [1] was 13.2%; in assay [2], -7.45%; in assay [3], -11.7%; in assay [4], 8.95%; in assay [5] it was 4.5%; in assay [6], 1.9%.
On to `C=C(Br)CN(C(C)=O)C1CCCCC1`, for which the growth inhibition is -9.2% in assay [1]; -10.7% in assay [2]; 8.05% in assay [3]; 18.6% in assay [4]; 15% in assay [5]; 26.8% in assay [6].
With `O=C(Cc1ccccc1)c1ccccc1C(=O)NCc1ccccc1`, the growth inhibition was -5.8% in assay [1]; -3.45% in assay [2]; 1.1% in assay [3]; -66.5% in assay [4]; 14.9% in assay [5]; -7.1% in assay [6].
Regarding `CCCCC(CC)COB(OCC(CC)CCCC)OCC(CC)CCCC` (stereo unspecified), the growth inhibition in assay [1] was -41%; in assay [2], -38.3%; in assay [3], -22.1%; in assay [4], -0.8%; in assay [5], -23.2%; in assay [6] it was -24.3%.
As for `C#CCn1c(=O)c2ccccc2n(CC#C)c1=O`, the growth inhibition in assay [1] is -10.3%; in assay [2], -1.6%; in assay [3], -6.3%; in assay [4], 15.8%; in assay [5], 9.05%; in assay [6], 23.9%.
Take `CC(C)(Oc1ccc(Cl)cc1)C(=O)NC1CC(C)(C)N(O)C(C)(C)C1`: the growth inhibition in assay [1] was -0.4%; in assay [2], 4.95%; in assay [3], -13.2%; in assay [4] it was -48.5%; in assay [5], -43.2%; in assay [6], -18.4%.
Regarding `Nc1ccc(S(=O)(=O)O)cc1Cl`, the growth inhibition is -12.5% in assay [1]; -12% in assay [2]; -5.25% in assay [3]; -9.9% in assay [4]; -10.4% in assay [5]; -3.5% in assay [6].
On to `CCCCCCCCCCCCCCS(=O)(=O)CCCl`, for which the growth inhibition in assay [1] was -5.85%; in assay [2], -6.1%; in assay [3], -21.2%; in assay [4], -6.1%; in assay [5] it was -5.2%; in assay [6] it was -7.5%.
On to `N#Cc1ccc(NN=NCCOCCCl)cc1`, for which the growth inhibition was 18.3% in assay [1]; 26.6% in assay [2]; 17.9% in assay [3]; 34.9% in assay [4]; 27.1% in assay [5]; 23.6% in assay [6].
With `Cn1c2c(cc(-c3ccccc3)c1=O)COc1ccccc1-2`, the growth inhibition in assay [1] was 31.1%; in assay [2] it was -13.9%; in assay [3] it was 26.2%; in assay [4], 2.45%; in assay [5], 23.7%; in assay [6], 24.1%.
Take `N=C(N)C=O`: the growth inhibition in assay [1] was -12.4%; in assay [2] it was 0.3%; in assay [3], 5.45%; in assay [4], 0.05%; in assay [5], 1.45%; in assay [6], -7.95%.
Consider `COc1ccc(N=Cc2ccc(C=Nc3ccc(OC)cc3)cc2)cc1`, for which the growth inhibition is 23.2% in assay [1]; 2.25% in assay [2]; 21.3% in assay [3]; -0.95% in assay [4]; 20.1% in assay [5]; 19.9% in assay [6].
On to `Cc1cc(C)c(-c2c(C)cc(C)c([N+](=O)[O-])c2C)c(C)c1N`, for which the growth inhibition was 98.1% (active) in assay [1]; 98.8% (active) in assay [2]; 98.4% (active) in assay [3]; 96.5% (active) in assay [4]; 97.2% (active) in assay [5]; 97.8% (active) in assay [6].
As for `N#Cc1cnn(-c2ccc(Br)cc2)c1N`, the growth inhibition was 11.4% in assay [1]; 0.6% in assay [2]; 3.1% in assay [3]; -33.8% in assay [4]; -7% in assay [5]; 6.3% in assay [6].
As for `CN(C)c1ccccc1CCCCCBr`, the growth inhibition in assay [1] is 8.35%; in assay [2] it was 5.5%; in assay [3], 5.5%; in assay [4], -37.1%; in assay [5], -6.7%; in assay [6], 3.75%.
Take `COc1ccc(N=Cc2ccc(C=Nc3ccc(OC)cc3OC)cc2)c(OC)c1`: the growth inhibition in assay [1] is 10.6%; in assay [2] it was -21.6%; in assay [3] it was 5.15%; in assay [4] it was 7.7%; in assay [5], -5.45%; in assay [6], -1.9%.
Regarding `CN1C(=O)c2ccccc2Cc2c(Cl)ncnc21`, the growth inhibition in assay [1] is -0.5%; in assay [2], 26.4%; in assay [3], 11.2%; in assay [4], -1.45%; in assay [5], 28.6%; in assay [6] it was 2.1%.
For `N#C/C(=C\NC(=S)C(N)=S)C(=O)c1ccc2ccccc2c1`, the growth inhibition in assay [1] is 40.4%; in assay [2], 30.3%; in assay [3], 40.5%; in assay [4], 33.5%; in assay [5], 24.3%; in assay [6] it was 50.9%.
`CN1CCC(Cl)(C(=O)c2ccccc2)CC1`: the growth inhibition in assay [1] was 26.2%; in assay [2], 4.35%; in assay [3] it was 25.6%; in assay [4], -9.5%; in assay [5], 5%; in assay [6] it was 8.25%.
`CC(C)(C)C1=CC(=N/N=c2\scc(-c3ccccc3)n2Cc2ccccc2)C=C(C(C)(C)C)C1=O`: the growth inhibition in assay [1] was 17.4%; in assay [2], -4.6%; in assay [3], -5.35%; in assay [4] it was -29.5%; in assay [5], -11.6%; in assay [6], -2.6%.
Consider `O=c1c2c(ccc3ccccc32)oc2ccc3ccccc3c12`, for which the growth inhibition in assay [1] was 15%; in assay [2], 1.45%; in assay [3], -5.45%; in assay [4] it was -45.1%; in assay [5], -7.65%; in assay [6], 16.4%.
Take `CC(Cl)CNC(=O)Nc1cccc2c1CCCC2` (stereo unspecified): the growth inhibition in assay [1] is 3.45%; in assay [2], 10.2%; in assay [3], -1.9%; in assay [4], -48.6%; in assay [5], -22.2%; in assay [6], -1.4%.
For the molecule `CC(=O)C1CCC2C3CCC4CC5(CCC4(C)C3C(=O)CC12C)NC(C(=O)O)CS5` (stereo unspecified), the growth inhibition in assay [1] was 2.25%; in assay [2], 3.4%; in assay [3], 5.85%; in assay [4], -6.25%; in assay [5] it was -0.6%; in assay [6] it was -1.35%.
On to `O=C1Cc2c(-c3cccs3)cc(-c3ccccc3)nc2-c2ccccc2N1`, for which the growth inhibition in assay [1] is 0%; in assay [2], -3.9%; in assay [3], 3.4%; in assay [4] it was 18.2%; in assay [5], -4.75%; in assay [6], 7.85%.

Source of the values: PubChem BioAssay (NCI).
